Assay outcomes deposited in PubChem BioAssay by several laboratories.
Only some compounds are listed: those with a hit (about 2.5% of all), similar ones and a draw of the others.
PfM18AAP inh – PfM18AAP inhibitors, malaria aminopeptidase, primary screen, biochemical, QFRET, recombinant enzyme | H-Glu-NHMec fluorogenic cleavage | inhibition, % at 7.35 µM | M18 aspartyl aminopeptidase (Plasmodium falciparum 3D7) | 290,000 tested, 1.2% active;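 active = inhibition above the campaign mean inhibition over all tested compounds plus 3 SD, cut at about 28% in these data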;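 note: 0% = plate median of test compound wells and 100% = 2 mM ZnCl2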
HDAC3 inh – HDAC3 deacetylase inhibitors, primary screen, biochemical, fluorescence, cell-free homogeneous. Histone deacetylase 3 (Homo sapiens), O15379. recombinant HDAC3, fluorogenic peptide/trypsin coupled. inhibition, % at 8.3 µM. 320,000 tested, 0.15% active. AID 2718, 2010; in the data active = inhibition above about 26%, passing the limit was not always enough; inconclusive = no clear call, values can overlap the other calls
UBC9 SUMO inh – inhibitors of in vitro SUMOylation cascade, primary screen, biochemical, HTRF, uHTS. HTRF SUMOylation assay, SAE1/SAE2 + UBC9. inhibition, % at 35 µM. 290,000 tested, 0.36% active; in the data active = inhibition above about 50%, passing the limit was not always enough; inconclusive = no clear call, values can overlap the other calls
Target sequence (P63279 whole entry, looked up): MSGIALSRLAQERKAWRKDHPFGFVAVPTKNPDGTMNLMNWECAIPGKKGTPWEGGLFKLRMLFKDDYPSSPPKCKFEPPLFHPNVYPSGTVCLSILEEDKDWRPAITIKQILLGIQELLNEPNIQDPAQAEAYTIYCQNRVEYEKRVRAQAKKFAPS
p97 ATPase inh – inhibitors of human p97 ATPase, primary screen, biochemical | Transitional endoplasmic reticulum ATPase (Homo sapiens), P55072 | recombinant p97 ATPase, Kinase-Glo ATP luminescence, 3 h | inhibition, % at 8 µM | 220,000 tested, 0.42% active; in the data active = inhibition above about 15%;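 note: 0% = DMSO vehicle and 100% = wells lacking enzyme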
PHOSPHO1 inh – PubChem AID 1565; recombinant PHOSPHO1, absorbance phosphatase assay; 290,000 tested, 1.1% active; inhibition, % at 13.3 µM; Phosphoethanolamine/phosphocholine phosphatase (Homo sapiens), Q8TCT1; in the data active = inhibition above about 60%
Target sequence (Q8TCT1 whole entry, looked up): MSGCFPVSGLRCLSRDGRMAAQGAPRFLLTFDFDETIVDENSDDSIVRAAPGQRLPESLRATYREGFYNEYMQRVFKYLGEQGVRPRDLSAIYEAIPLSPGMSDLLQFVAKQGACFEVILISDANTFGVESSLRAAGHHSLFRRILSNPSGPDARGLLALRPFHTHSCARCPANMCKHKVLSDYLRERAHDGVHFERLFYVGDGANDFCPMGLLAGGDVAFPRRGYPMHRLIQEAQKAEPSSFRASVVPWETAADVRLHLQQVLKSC
G6PDH counter – L. mesenteroides G6PDH inhibitors, counter-screen for G6PDH-coupled screening assays, biochemical, Leuconostoc mesenteroides enzyme. Purified L. mesenteroides G6PDH, diaphorase/resazurin coupled fluorescence, 45 min. inhibition, % at 5 µM. 200,000 tested, 0.12% active; in the data active = inhibition above about 50%
* marks the source's active call; other numbers are inactive results; u = inconclusive; x = no result shown.

SMILES | PfM18AAP inh | HDAC3 inh | UBC9 SUMO inh | p97 ATPase inh | PHOSPHO1 inh | G6PDH counter
OC[C@H]1O[C@H](OCc2ccccc2)[C@H](O[C@@H]2OC[C@@H](O)[C@H](O)[C@H]2O)[C@@H](O)[C@@H]1O | x | 1 | x | x | x | x
CCN(C(=O)CSc1nc2cc(S(=O)(=O)N(CC)CC)ccc2o1)C1CCS(=O)(=O)C1 (configuration not stated) | 28* | 3 | 6 | x | -8 | x
CCN(CC)c1ccc(NS(=O)(=O)c2ccc3c(c2)oc(=O)n3C)c(C)c1 | 29* | 3 | -19 | -8 | 57 | 10
CSc1nnc(NC(=O)CCc2ccccc2)s1 | -2 | -7 | 10 | -1 | 82* | 15
Cc1ccc(C2CC2c2n[nH]c(=S)n2-c2ccc(C)cc2)cc1 (configuration not stated) | 12 | 2 | 9 | -5 | 90* | 1
N=C1/C(=C/c2ccc(-c3cccc(C(=O)O)c3)o2)C(=O)N=C2SC(CC(=O)N3CCOCC3)=NN12 | 14 | 13 | 24 | x | 17 | x
CCOC(=O)C1C(c2ccc(O)c(O)c2)NC(=S)NC1(O)C(F)(F)F (configuration not stated) | 65* | 8 | 5 | 4 | 8 | 36
CCn1c(COc2cccc(C)c2C)nnc1SCC(=O)N1CCN(c2ccc(OC)cc2)CC1 | 1 | 6 | 17 | -8 | 74* | 4
COc1ccc(CS(=O)(=O)CC(C)(O)c2ccccc2Cl)cc1 (configuration not stated) | 1 | 4 | 9 | x | 52 | x
Cc1nc2ccccc2n1-c1ccccc1 | 5 | -1 | 12 | 3 | 1 | 19
CC(C)c1cc(C(=O)NCCc2ccccc2)no1 | -10 | 5 | -8 | -1 | 1 | 8
Nc1ccc(S(=O)(=O)NC2(C(F)(F)F)NC(=O)N(Cc3ccccc3)C2=O)cc1 (configuration not stated) | 7 | -2 | -3 | x | 39 | x
Cc1ccc(-c2cnc(SCC(=O)N3CCCc4ccccc43)n2C)cc1 | -10 | 6 | 16 | -8 | 77* | 0
CC(C)(C#N)NC(=O)C1CCCN1S(=O)(=O)c1ccc2ccccc2c1 (configuration not stated) | 0 | -1 | 8 | x | 30 | x
NNc1nc(-c2ccccc2)c2cc(Cl)ccc2n1 | 19 | 0 | 11 | -2 | 24 | x
CN=c1scc(-c2c[nH]c3ccccc23)n1C | -5 | x | 1 | 0 | -21 | -1
Cc1c(C(=O)OC(C)C(=O)N(C)Cc2ccccc2)oc2ccccc12 (configuration not stated) | x | 3 | x | x | x | x
COc1ccc(CNC(=O)c2cc3cccc(O)c3oc2=N)cc1 | 29* | -1 | 31 | x | 8 | x
CC(Sc1nnc(C2CC2)n1C1CC1)C(=O)c1ccc(F)cc1 (configuration not stated) | x | -5 | x | x | x | x
O=C(NCc1ccc(F)cc1)c1cc2c(cc1Cl)N1CCCCCC1=NS2(=O)=O | x | -4 | x | x | x | x
CC(C)(C)NC(=O)C1CCC(CNS(=O)(=O)c2cccc3nsnc23)CC1 (configuration not stated) | 4 | -7 | 5 | x | 58 | x
S=c1[nH]nc(-c2cccnc2)n1/N=C/c1ccccc1 | 20 | 2 | 10 | 3 | 24 | x
O=C(Oc1ccc(N2C(=O)CCC2=O)cc1)c1ccco1 | -6 | 8 | -9 | 4 | 10 | 0
Cc1cc(C)cc(N2C(=O)CC(Sc3nnnn3-c3ccccc3)C2=O)c1 (configuration not stated) | -180 | 0 | 12 | 1 | 15 | 4
Cc1cc[n+](-c2[nH]c(=O)sc2/C=N/NC([S-])=Nc2ccccc2)cc1C | 32* | x | -3 | -4 | 5 | -25
SMILES | PfM18AAP inh | HDAC3 inh | UBC9 SUMO inh | p97 ATPase inh | PHOSPHO1 inh | G6PDH counter
CCCCOC(=O)Sc1nc2ccccc2o1 | 0 | 3 | 25 | 5 | 94* | 0
N#CCC(=O)N/N=C/c1ccc(Cl)cc1 | 26 | -2 | 13 | 2 | 19 | x
Cc1nnc(SCC(=O)N2CC(=O)Nc3ccccc32)n1-c1ccccc1 | -7 | 4 | 18 | 4 | 9 | 1
Cc1occc1C(=O)Nc1nnc(-c2cccs2)s1 | 1 | 7 | 23 | 6 | 10 | 10
CCc1ccc(CNC(=O)Cc2ccc(NC(=O)C3=C(C)OCCS3)cc2)cc1 | 2 | 0 | -3 | x | 65* | x
Cc1ccc(-n2c(C3CC3c3ccc(Cl)cc3)n[nH]c2=S)cc1 (configuration not stated) | -3 | -3 | 8 | 4 | 97* | 3
COc1ccccc1NC(=O)c1sc2nc(-c3ccco3)ccc2c1N | 9 | -1 | 54* | 2 | -27 | -2
COc1cc(C(=O)Oc2cccc(C(=S)N3CCOCC3)c2)cc(OC)c1OC | 8 | -1 | -3 | x | x | x
NNC(=O)c1nn(-c2ccccc2)cc1O | 28* | 3 | 18 | 2 | 20 | 6
Cc1cccc(C)c1NC(=O)Cn1nc(-c2ccc(Cl)s2)ccc1=O | 5 | 1 | 26 | x | -4 | x
CCOC(=O)C1=C(C)Nc2nc(=S)[nH]n2C1c1ccc(Cl)cc1 (configuration not stated) | 15 | x | 0 | 2 | 97* | 0
CCOC(=O)c1cc(C#N)c(SCC(=O)c2cc(C#N)c(SC)nc2C)[nH]c1=O | 5 | 2 | 24 | 6 | 98* | 18
O=C(Cc1ccc(S(=O)(=O)N2CCCC2)s1)Nc1nc2c(s1)CCCC2 | 8 | 3 | 25 | 4 | 61* | -1
Cc1cc(=O)[nH]c(N/N=C/c2cccs2)n1 | 11 | 6 | -2 | 4 | -2 | 0
Cc1cccc(-c2nnc(SCc3ccc(C#N)cc3)n2Cc2ccco2)c1 | 1 | -2 | -31 | -5 | 64* | 0
O=C(COc1cccc2ccccc12)NNC(=O)CSCCO | 31* | -2 | 6 | -1 | -6 | 5
O=C1CSC(=Nc2ccc(Cl)cc2)N1 | -1 | 6 | 6 | x | x | x
Cc1c(C(C)(C)C)c(C=S)n2ccccc12 | 0 | -5 | 13 | -1 | 93* | 3
Cc1csc(NC(=O)c2ccc(S(=O)(=O)N(C)c3ccccc3)cc2)n1 | 5 | -2 | -2 | 0 | 86* | 5
O=C(NCCc1ccc(Cl)cc1)C1CCCN1C(=O)Nc1ccccc1 (configuration not stated) | -3 | -3 | 19 | x | x | x
O=C(CCc1ccccc1)NNC(=S)NC(=O)c1ccc(Cl)cc1 | 4 | 6 | -4 | 4 | 95* | 1
CCCC(=O)Nc1nc(C)c(-c2csc(Nc3cc(OC)ccc3OC)n2)s1 | 4 | 6 | 32 | 5 | 89* | 6
Cc1cccc(NC(=O)CSc2n[nH]c(-c3ccncc3)n2)c1C | -4 | 0 | 4 | x | 24 | x
O=S(=O)(c1ccc(N2CCCC2)nc1)N1CCCC1 | -4 | 0 | 18 | -2 | 40 | -1
